Consider 32 molecules from PubChem BioAssay (EPA / NIEHS).

Several values for one entry are separate records, joined by “and”; a condition that tells them apart may be missing. Equal entries are not always repeated. Activity calls are given as the source filed them. The calls were made as follows: active = hit-call score of the fitted dose curve at least 0.9, where 1 is the maximum; inactive = score below 0.9.

A short description of experiment [1]: ATG_NFI_CIS: Attagene CIS-FACTORIAL HepG2 Assay for human Nuclear Factor I (NFI) (AID 2282989). The following applies: HepG2 cis-regulatory reporter, NFI response element transcription; actives raise or lower the signal. In outline: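 HepG2, transient MRTU, 24 h exposure; RNA→cDNA→PCR→FAM label→HpaI→CE fluorescence. Bidirectional fit, DMSO = baseline.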
For experiment [2], the target named is Myc proto-oncogene protein (Homo sapiens) (UniProt P01106). In words: ATG_Myc_CIS: Attagene CIS-FACTORIAL HepG2 Assay for human Myelocytomatosis (Myc) Proto-Oncogene Transcription Factor (AID 2282990). The settings on record: HepG2, Attagene cis-reporter transcription factor activity; actives raise or lower the signal. In short, it runs like this:
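Fluorescence intensity of reporter-specific cDNA fragments, separated by capillary electrophoresis, gives the signal. Transfected HepG2 cells carrying cis-promoter reporter constructs are incubated with compound for 24 h; DMSO serves as baseline.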

A short description of experiment [3]: ATG_NF_kB_CIS: Attagene CIS-FACTORIAL HepG2 Assay for human Nuclear Factor Kappa B (NF-kB) (AID 2282991). The following applies: HepG2 Attagene cis-factorial NF-kB reporter mRNA; actives raise or lower the signal. In short, it runs like this:
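HepG2, transient multi-reporter transfection, cis promoter elements (endogenous TFs). 24 h exposure. Total RNA → RT → PCR → 6-FAM label → HpaI → CE. Gain/loss vs DMSO.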

Experiment [4] can be described thus: ATG_NRF2_ARE_CIS: Attagene CIS-FACTORIAL HepG2 Assay for human Nuclear Factor Erythroid 2 Related Factor 2 (NFR2) response to Antioxidant Response Elements (ARE) (AID 2282992).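 As to AC50: reporter mRNA level measured by RT-PCR and capillary electrophoresis fluorescence.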 The settings on record: HepG2 Attagene ARE/NRF2 reporter, transcription factor activity; actives raise or lower the signal. In outline:
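HepG2 cells transiently transfected with multiplexed cis-element reporter constructs, 24 h after chemical dosing; reporter mRNA quantified by RT-PCR, fluorescent primer extension, HpaI digestion and capillary electrophoresis. Bidirectional fit relative to DMSO.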

Experiment [5] deals with Cellular tumor antigen p53 (Homo sapiens) (UniProt P04637). The experiment can be described thus: ATG_p53_CIS: Attagene CIS-FACTORIAL HepG2 Assay for human p53 Transcription Factor (AID 2282994). The settings on record: HepG2 p53 cis-element reporter, Attagene mRNA; actives raise or lower the signal. In outline:
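HepG2 cells transiently transfected with cis-regulated multiple reporter transcription units, dosed 24 h. Reporter mRNA measured by RT-PCR, 6-FAM primer extension, HpaI digestion and capillary electrophoresis; bidirectional fit relative to DMSO.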

The nature of experiment [6]: BSK_3C_uPAR: BioMAP Diversity Plus: 3C Assay for Urokinase-type plasminogen activator receptor (uPAR) Biomarker Activity (AID 2282998). The settings on record: BioMAP 3C HUVEC, uPAR biomarker ELISA; actives raise or lower the signal. In short, it runs like this: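 Dose primary human umbilical vein endothelial cells, incubate 24 h, measure cell-surface uPAR by ELISA, then fit the signal in both directions against the DMSO negative control.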

Experiment [7] can be described thus: BSK_3C_VCAM1: BioMAP Diversity Plus: 3C Assay for Vascular cell adhesion molecule 1 (VCAM1) Biomarker Activity (AID 2282999). The settings on record: BioMAP 3C HUVEC, VCAM1 ELISA, cytokine-stimulated; actives raise or lower the signal. In short, it runs like this: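 Human umbilical vein endothelial cells (3C system), biomarker read by ELISA 24 h after dosing; bidirectional fit against DMSO baseline. Cytotoxicity tracked by SRB total-protein staining in parallel cultures at biomarker time.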

Experiment [8] in a line: ATG_Oct_MLP_CIS: Attagene CIS-FACTORIAL HepG2 Assay for human Octamer-Binding Transcription Factor (Oct) (AID 2282993). The settings on record: HepG2 Attagene cis-factorial Oct reporter, mRNA; actives raise or lower the signal. In outline: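 Multiplexed cis-reporter assay in human liver HepG2 cells, 24 h incubation. Reporter RNA amplified and labelled, then resolved by capillary electrophoresis; DMSO serves as negative control and baseline.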

Experiment [9] in a line: BSK_3C_TissueFactor: BioMAP Diversity Plus: 3C Assay for Tissue Factor Biomarker Activity (AID 2282997). The following applies: BioMAP 3C HUVEC, tissue factor biomarker readout; actives raise or lower the signal. In outline:
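Endothelial monolayers (human umbilical vein, primary) are dosed, incubated 24 h, and assayed for Tissue Factor by ELISA; DMSO serves as negative control for bidirectional fitting.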

Sequence of Myc proto-oncogene protein (Homo sapiens) (P01106 whole entry, looked up, the tested form may be a part): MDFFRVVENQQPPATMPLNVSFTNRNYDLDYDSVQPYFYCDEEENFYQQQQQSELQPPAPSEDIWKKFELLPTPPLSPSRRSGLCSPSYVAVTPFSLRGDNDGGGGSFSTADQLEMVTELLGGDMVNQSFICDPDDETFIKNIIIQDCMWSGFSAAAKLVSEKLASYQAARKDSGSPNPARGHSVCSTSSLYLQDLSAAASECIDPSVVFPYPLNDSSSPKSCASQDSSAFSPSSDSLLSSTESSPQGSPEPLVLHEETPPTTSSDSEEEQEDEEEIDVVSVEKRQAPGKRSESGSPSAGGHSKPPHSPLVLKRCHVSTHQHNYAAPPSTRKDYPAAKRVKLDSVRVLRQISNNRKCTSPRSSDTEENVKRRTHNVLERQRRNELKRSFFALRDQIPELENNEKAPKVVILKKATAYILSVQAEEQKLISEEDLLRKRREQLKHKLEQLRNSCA
Sequence of Cellular tumor antigen p53 (Homo sapiens) (P04637 whole entry, looked up): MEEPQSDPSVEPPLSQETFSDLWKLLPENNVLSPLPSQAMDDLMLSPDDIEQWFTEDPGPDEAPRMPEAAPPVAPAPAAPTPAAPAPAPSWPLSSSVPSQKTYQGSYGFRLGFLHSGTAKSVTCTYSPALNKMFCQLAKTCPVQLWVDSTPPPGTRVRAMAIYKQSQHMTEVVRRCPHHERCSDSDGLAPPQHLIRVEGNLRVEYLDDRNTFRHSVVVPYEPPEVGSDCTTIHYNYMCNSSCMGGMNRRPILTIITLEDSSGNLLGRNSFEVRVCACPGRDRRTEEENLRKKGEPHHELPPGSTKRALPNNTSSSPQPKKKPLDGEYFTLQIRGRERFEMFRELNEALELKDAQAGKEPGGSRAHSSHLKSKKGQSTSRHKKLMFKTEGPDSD

For orientation: AC50 means the midpoint of the concentration-response curve, whichever way the signal moves. For `Cc1cc(Cc2cc(C)cc(C(C)(C)C)c2O)c(O)c(C(C)(C)C)c1`, the values for the AC50 in experiment [1] and in experiment [2] were 25.8 µM (active) and 136 µM (active), respectively. Besides, the molecule was classed as inactive in experiment [3], in [4] and in experiment [5].

In the case of `COc1cccc(O)c1`, the outcome in experiment [1], in experiment [2], in [3], in [4], in experiment [5] and in [6] was inactive. The outcome in [7] was inactive.

Consider `OCC1CCC(CO)CC1` (configuration not stated), for which the call in [1], in experiment [2], in [3], in experiment [4] and in experiment [5] was inactive.

As for `C[C@]12CC[C@@H]3c4ccc(O)cc4CC[C@H]3[C@@H]1C[C@@H](O)[C@@H]2O`, the outcome in [1], in [2], in [3], in [4], in experiment [5] and in experiment [6] was inactive. For the same molecule, the outcome in experiment [7] was inactive.

Turning to `CC[N+](CC)(CC)Cc1ccccc1`, the molecule was classed as inactive in experiment [1], in [2], in [3], in experiment [4], in [5] and in experiment [6]. In addition, the result in experiment [7] was inactive.

Turning to `CCC1CO1` (configuration not stated), the result in [1], in experiment [2], in [3], in experiment [4] and in experiment [5] was inactive.

As to `C=CC(=O)OCCN(CC)CC`, the AC50 was 27.4 µM (active) in experiment [1], 144 µM (active) in experiment [4] and 169 µM (active) in experiment [5]. Besides, the result in [2] and in experiment [3] was inactive.

For the molecule `Oc1cccc2c(O)cccc12`, the molecule was called inactive in experiment [1], in experiment [2], in experiment [3] and in experiment [5]. Also, the concentration at half-maximal activity (AC50) in [4] was 8.25 µM (active).

Regarding `Cc1cncc(C)c1`, the molecule was classed as inactive in experiment [1], in [2], in experiment [3], in experiment [4] and in [5].

For the molecule `CCOC=C(C(=O)OCC)C(=O)OCC`, the result in experiment [1], in experiment [2], in experiment [3], in experiment [4] and in experiment [5] was inactive.

As for `CC(=O)CC(C)C`, the result in experiment [1], in [2], in [3], in experiment [4] and in experiment [5] was inactive.

Turning to `O=C(F)C(F)(F)C(F)(F)C(F)(F)C(F)F`, the call in experiment [1], in [2], in [3], in experiment [4] and in [5] was inactive.

Regarding `Clc1ccc(Nc2nnc(Cc3ccncc3)c3ccccc23)cc1`, the call in [1], in experiment [2], in experiment [3], in experiment [8], in [5] and in [6] was inactive. The result in [7] was inactive. Besides, in [4], the concentration at half-maximal activity (AC50) was 18.7 µM (active).

In the case of `N=C(N)c1ccc(OCCCCCOc2ccc(C(=N)N)cc2)cc1`, the result in experiment [1], in [2], in experiment [9] and in experiment [7] was inactive. For the same molecule, the concentration at half-maximal activity (AC50) in [3] is 87.5 µM (active); in experiment [4], 0.732 µM (active); in experiment [8] it was 34.4 µM (active); in experiment [6], 7.78 µM (active).

With `Cc1ccc(N=Nc2c(O)ccc3ccccc23)c(C)c1`, the call in experiment [1], in experiment [2], in experiment [3], in [8], in experiment [5] and in experiment [6] was inactive. The result in experiment [7] was inactive. Also, the concentration at half-maximal activity (AC50) in experiment [4] was 1.86 µM (active).

Regarding `Cc1cccc2c1ccc1ccccc12`, the call in [1], in experiment [2], in experiment [3], in [4], in experiment [8] and in experiment [5] was inactive. Further, the result in experiment [6] and in experiment [7] was inactive.

Take `C=CC(C)(CCC=C(C)C)OC(C)=O` (configuration not stated): the result in experiment [1], in experiment [2], in experiment [3], in [4], in experiment [5] and in experiment [7] was inactive. Besides, in experiment [6], the AC50 is 31.5 µM (active).

As for `O=C(C=C(O)C(F)(F)F)C(F)(F)F`, the result in [1], in experiment [2], in experiment [3], in [4] and in experiment [5] was inactive.

In the case of `O=C(O)c1cccc(C(=O)O)n1`, the molecule was called inactive in [1], in experiment [2], in [3], in [4] and in experiment [5].

With `CCOC(=O)CN[C@@H](C(=O)N1CC[C@H]1C(=O)NCc1ccc(/C(N)=N/O)cc1)C1CCCCC1`, the molecule was called inactive in experiment [1], in experiment [2], in experiment [3], in experiment [4], in experiment [8] and in [5]. Further, the result in experiment [6] and in experiment [7] was inactive.

In the case of `O=CC(F)(F)C(F)(F)C(F)(F)C(F)F`, the molecule was classed as inactive in experiment [1], in experiment [2], in experiment [3], in experiment [4] and in experiment [5].

For `CCCCC=O`, the molecule was called inactive in [1], in experiment [2], in experiment [3], in experiment [4], in experiment [8] and in experiment [6]. Moreover, in experiment [7], the result was inactive.

Consider `O=S(=O)(O)c1ccc2cc(O)ccc2c1`, for which the call in [1], in [2], in [3], in [4] and in experiment [5] was inactive.

Consider `O=c1cc(-c2ccccc2)oc2ccc3ccccc3c12`, for which the molecule was called inactive in [1], in experiment [2], in experiment [3] and in experiment [5]. Also, in [4], the AC50 was 182 nM (active) and 134 nM (active).

As for `COc1cc(OC)nc(NC(=O)NS(=O)(=O)Nc2ccccc2C(=O)N(C)C)n1`, the result in experiment [1], in [2], in [3], in experiment [4], in experiment [8] and in [5] was inactive. Also, the result in [6] and in experiment [7] was inactive.

With `Oc1ccc(Cc2ccccc2O)cc1`, the outcome in [1], in experiment [2], in [8], in [5], in experiment [6] and in [7] was inactive. In [4], the AC50 is 81 µM (active).

With `CC(=O)Nc1ccc(O)cc1`, the molecule was classed as inactive in [2], in experiment [8], in experiment [9], in experiment [6] and in experiment [7].

Turning to `CC(C)(C)C1CCCCC1O` (configuration not stated), the call in [1], in [2], in experiment [4] and in experiment [5] was inactive.

For the molecule `Cn1sccc1=O`, the AC50 in experiment [1] is 163 µM (active); in experiment [2], 187 µM (active); in [4], 161 µM (active); in experiment [8] it was 171 µM (active).

On to `NCCN`, for which the molecule was called inactive in experiment [1], in experiment [2], in experiment [4], in experiment [8] and in experiment [5].

With `CC1CCC(CO)CC1` (configuration not stated), the molecule was classed as inactive in [1], in [2], in experiment [4] and in experiment [8].

On to `CCCCc1oc2ccccc2c1C(=O)c1cc(I)c(OCCN(CC)CC)c(I)c1`, for which the molecule was classed as inactive in [2] and in experiment [5]. Also, the AC50 in experiment [8] was 27.3 µM (active); in experiment [6], 6.63 µM (active); in experiment [7] it was 22.6 µM (active).
